Compound activity from PubChem BioAssay.
Sampled rows, rich in hits. Any-hit rate of the full collection: about 19%.
Pf growth 96h: inhibits malaria parasite growth, 96 h. AID 504834. actives 6.9% (n = 320,000). P. falciparum luciferase reporter growth, 96 h. Potency, µM (series often up to 28.7 µM), for the others: top-dose activity change, negative = inhibition, actives largely listed as inhibitors; note: potency is the fitted concentration of half-maximal effect; % is set by controls: 0 for no effect and ±100 for the full control effect
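Two-generation exposure (96 h) targets delayed-death phenotype. Reporter parasites carrying integrated firefly luciferase, in red cells at 2% hematocrit and 0.05% parasitemia final, kept at 37 C, 5% CO2; luminescence loss indicates inhibition.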
CHX counter: affects cycloheximide protein synthesis inhibition readout, counter-screen. cell reporter, cycloheximide protein synthesis inhibition counterscreen. max response, %. actives 12% (n = 300,000); in the data active = max response mostly above about 13%, no sharp cut-off; inactive = mostly below about 14%; note: read at 38.3 µM for the half of the compounds with a filed dose; 0% is about no effect
Lassa entry inh: Lassa virus entry inhibition; Lassa virus pseudotype entry inhibition, cell reporter; Potency, µM (series often up to 37.9 µM), for the others: at the top dose activity change, negative = inhibition, hits mostly inhibitors; actives 1.2% (n = 300,000); AID 540256; calls by dose curve; tested in HEK293 cells; note: potency is the fitted concentration of half-maximal effect; % is set by controls: 0 for no effect and ±100 for the full control effect; nearly all actives have a fitted effect of over 50% in size
Pf growth 48h: inhibits P. falciparum growth in the first generation, 48 h; P. falciparum luciferase growth in erythrocytes, 48 h; Potency, µM (top dose mostly 28.7 µM), for inactives: top-dose activity change, negative = inhibition, actives largely listed as inhibitors; actives 5.9% (n = 310,000); AID 504832; note: potency is the fitted concentration of half-maximal effect; % is set by controls: 0 for no effect and ±100 for the full control effect
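First compound was added to culture medium, then infected red cells at 0.1% parasitemia and 2% hematocrit (final). After incubation at 37 C under 5% CO2, luciferase detection reagent was dispensed and light output recorded.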
Shiga inhibitor: inhibitors of Shiga toxin in Vero cells. Vero cells, Shiga toxin protein synthesis inhibition reporter. inhibition, % at 38.7 µM. actives 9.2% (n = 290,000). AID 2315; in the data active = inhibition mostly above about 28%, no sharp cut-off; inactive = mostly below about 43%; note: 0% is about no effect
MARV entry inh: blocks Marburg virus binding to or entry into cells; Marburg virus pseudotyped entry inhibition, cell reporter; Potency, µM (doses to about 37.8 µM), inactives show at the highest dose activity change, negative = inhibition, actives largely listed as inhibitors; actives 1.8% (n = 300,000); AID 540276; calls by dose curve; tested in HEK293 cells; note: potency is the fitted concentration of half-maximal effect; % is set by controls: 0 for no effect and ±100 for the full control effect
Starred values were filed as active, the others as inactive; i = inactive; ? = inconclusive; . = no result given; + = active, no number; ! = repeats disagree; [ ] = dose if it differs, or a comment. Unless noted, calls come from the whole dose curve; as a rule, active = well fitted inhibition curve with a large enough effect; inconclusive = small, poorly fitted or top-dose-only effect, or another doubt; inactive = no such curve, though single readings can be large or run the other way.

SMILES	Pf growth 96h	CHX counter	Lassa entry inh	Pf growth 48h	Shiga inhibitor	MARV entry inh
Cc1cc(NC(=O)CN2C(=O)NC(c3ccccc3)(c3ccc(C)c(C)c3)C2=O)no1 (stereo unspecified)	4.15µM*	.	.	?	.	.
O=C(CCc1ccccc1)NNC(=O)Nc1cccc(Cl)c1	-10.8%	16.8*	-15.9%[46.1 µM]	-9.0%	36.5	-0.5%[46.1 µM]
O=C(Nc1nc2cc3c(cc2s1)OCO3)C1=COCCO1	-11.6%	12.6	?	32.4%	10.2	0.651µM*
O=C(Nc1cc(Cl)ccc1O)c1snnc1-c1ccccc1	11.7µM*	-2.1	?	?	-8.0	?
O=C(NC(=S)NCCC1=CCCCC1)c1cncc(Br)c1	13.6%	17.5*	?	7.7%	+	?
O=C(O)C1CC(=O)N(c2ccc(OCc3c(F)cccc3Cl)cc2)C1 (stereo unspecified)	36.1%	-2.7	-10.5%	3.7%	10.2	-5.1%
Cc1[nH]n(-c2ccccc2)c(=O)c1/C=N/N1CCOCC1	-10.6%	12.1	.	13.1%	30.3	.
O=C(N/N=C/c1ccc2c(c1)OCO2)/C(=C/c1ccc2c(c1)OCO2)NC(=O)c1ccccc1	0.2%	1.4	?	-0.7%	-0.7	0.0%
O=C(NCc1ccccc1)C1=C[C@H](c2coc3ccccc3c2=O)C[C@H](OCCCCO)O1	10.4µM*	0.7	.	?	-11.9	.
CC(C)=CCC/C(C)=C/CO/N=C1\C[C@@H](O)[C@@H](O)[C@@H]2[C@@H]3C(=O)N(C[C@@H]4CCCO4)C(=O)[C@@H]3CC[C@@H]12	.	.	.	.	.	21.6%[14.2 µM]
COc1ccccc1/C=C/C(=O)N1CCCC1	37.7%	32.7*	16.2%	47.9%	35.8	?
Cc1ccc(-c2nc(SC(C)C(=O)c3c(N)n(C)c(=O)n(C)c3=O)n[nH]2)cc1 (stereo unspecified)	-15.1%	.	?	-2.4%	.	-23.0%
Cc1ccc(S(=O)(=O)NC2CCCCC2)c2nsnc12	15.8%	-2.7	2.3%	12.1%	-4.8	?
CCC(=O)Nc1cccc(-c2nc3ccccc3o2)c1	.	16.1*	5.2%	43.4%	48.2	3.9%[46.1 µM]
O=C(COc1ccc(C(=O)Nc2ccc(Cl)cc2)cc1)NCc1ccccc1	?	-1.9	11.7%	-15.0%	-8.6	-10.0%
Cc1noc(C)c1CSc1nc2sc(C)c(C)c2c(=O)n1C1CCCC1	.	-7.1	-22.7%	4.15µM*	-3.9	11.6µM*
O=C(NCC1CCCO1)c1cc(Br)c(Br)s1 (stereo unspecified)	7.0%	7.8	-28.2%[46.1 µM]	-1.7%	21.6	0.0%[46.1 µM]
O=C(c1ccccc1S(=O)(=O)NCc1ccccc1)N1CCCC1	14.7µM*	11.0	.	.	49.3	.
COc1cc(-c2nn3c(-c4ccco4)nnc3s2)cc(OC)c1OC	?	-1.9	.	28.4%	33.3	-4.3%
COc1ccc(C(=O)Nc2ccc3cn[nH]c3c2)c(OC)c1	274.7%	62.9*	8.1%	250.7%	123.3*	8.7%[46.1 µM]
C#CCOCCOCCOCCNc1nc(N2CCN(C(=O)CCCCCCCCCCNC(=O)[C@H](CCCCN)n3cc(CCO)nn3)CC2)nc(N2CCN(C(=O)CCCCCCCCCCNC(=O)[C@@H]([C@H](C)O)n3cc(C)nn3)CC2)n1	?	.	.	0.294µM*	.	.
O=C(Nc1ccc(O)cc1C(=O)O)c1ccc(NC(=O)c2ccco2)cc1	-22.9%	.	.	-1.9%	.	.
CCc1ccc(NC(=S)N2CCN(c3cccc(C(F)(F)F)c3)CC2)cc1	54.7%	-0.8	?	27.5%	-2.6	?
Nc1nc(-c2nc3ccccc3[nH]2)cs1	-7.7%	33.4*	-8.1%	78.7%	70.0*	-26.0%
COc1cccc(C2CCCCN2Cc2nc(-c3ccc(C)o3)oc2C)c1 (stereo unspecified)	-3.1%	31.4*	-15.6%	54.4%	78.8*	?
SMILES	Pf growth 96h	CHX counter	Lassa entry inh	Pf growth 48h	Shiga inhibitor	MARV entry inh
CCCn1c(NC(=O)c2cccc(C)c2C)nc2ccccc21	8.28µM*	-0.4	-23.8%	.	11.1	?
CSCC(C)N1CCC(n2nccc2NC(=O)c2ccc3c(c2)OCO3)CC1 (stereo unspecified)	-0.3%	-2.3	12.1%[46.1 µM]	-6.5%	-11.4	?
CSc1ccccc1NC(=O)c1ccoc1C	.	-2.1	-16.7%	-6.2%	35.2	13.2%
Cc1ccccc1/C=C/c1cccc[n+]1C	?	-3.2	.	4.65µM*	-4.4	.
Cc1ccc(CNC(=O)C2(S(=O)(=O)c3ccccc3)CC=CC2)cc1	83.6%	40.6*	.	62.9%	43.7*	.
COc1cc2c(cc1NC(=O)C(C)Sc1ccc(NC(C)=O)cc1)oc1ccccc12 (stereo unspecified)	?	20.8*	?	-22.5%	12.2	?
Fc1ccccc1-n1[nH]nnc1=S	39.7%	5.2	-9.2%	22.6%	27.8	?
O=C(CNC1CCCC1)Nc1ccc(N2CCCCCC2)cc1	21.6%	56.4*	-23.1%	-24.5%	82.8*	?
CCOc1ccc2[nH]c3c(NCCN(C)C)ncnc3c2c1	2.08µM*	-6.7	.	2.33µM*	9.8	.
O=C(OC1CNC(C#Cc2cc3ncnc(Nc4ccc5c(ccn5Cc5cc(F)ccc5F)c4)c3s2)C1)N1CCOCC1 (stereo unspecified)	.	.	3.97µM*	.	.	.
CN1CCN(c2ccc(S(=O)(=O)N3CCCCC3)cc2NC(=O)/C=C/c2ccc(Cl)c([N+](=O)[O-])c2)CC1	5.86µM*	.	12.6µM*	2.94µM*	.	?
COc1ccc(C(CNC(=O)c2ccc(-c3ccccc3)cc2)N(C)C)cc1OC (stereo unspecified)	?	10.0*	?	?	33.9	?
COc1cc2c3nnc(-c4ccc(F)cc4)c-3cn(Cc3ccc(F)cc3)c2cc1OC	?	11.5	.	.	22.1	.
COC(=O)c1ccc(NC(=S)NCCC2=CCCCC2)cc1	?	3.9	9.9%	34.2%	10.5	4.9%
CC(C)c1ccc(NC(=O)COC(=O)/C=C/c2cccc(Br)c2)cc1	20.2%	0.5	-19.8%	18.5%	0.3	13.6%
COc1ccc(N2CCN(C(=O)CNC(=O)c3cccc(Br)c3)CC2)cc1	20.6%	-6.4	-0.3%	-0.6%	-4.9	0.5%[46.1 µM]
COC(=O)c1cc(C(=O)OC)cc(-n2c(C)cc(C=O)c2C)c1	0.5%	-2.9	10.3%	-15.7%	-9.9	-5.8%[14.2 µM]
CC(=O)Nc1ccccc1-c1nc2ccccc2n(C(C)C(=O)Nc2cc(Cl)ccc2C)c1=O (stereo unspecified)	.	.	1.5%[46.1 µM]	.	.	4.1%[46.1 µM]
Nc1nn2cc(-c3ccc(Br)cc3)nc2c2ccccc12	80.1%	61.6*	.	-38.4%	125.1*	.
CCCS(=O)(=O)N1CCC(C(=O)c2cccc(C(F)(F)F)c2)CC1	.	-6.6	-3.3%	10.7%	-17.9	26.2%
O=C(Nc1ccc(S(=O)(=O)N2CCOCC2)cc1)c1ccccc1F	142.2%	-1.6	.	?	-1.2	.
O=C(NCC1CCCO1)c1ccccc1-c1nc(-c2ccccc2)no1 (stereo unspecified)	12.8%[5.75 µM]	35.1*	-7.1%	15.0%	111.8*	?
N[C@H](Cc1c[nH]c2ccccc12)C(=O)O	1.51µM*	.	.	4.2%	.	.
